# In PMC5540273 (PLoS ONE, 2017):
# Key:
# Conditions in all cases: concentration: 1 μM, replicates: in singlicate; n = 1
# [1] = tested on: SRPK3
# [2] = tested on: STK16
# [3] = tested on: STK33
# [4] = tested on: STK35
# [5] = tested on: STK36
# [6] = tested on: STK39
# [7] = tested on: SYK
# [8] = tested on: SgK110
# [9] = tested on: T1, TAK1
# T1 construct: gene MAP3K7
# [10] = tested on: TAOK1
# 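Note: KINOMEscan kinase panel screen.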
Structure (SMILES),%Inh [1],%Inh [2],%Inh [3],%Inh [4],%Inh [5],%Inh [6],%Inh [7],%Inh [8],%Inh [9],%Inh [10]
COc1ccc(COc2cc(-n3cnc4ccccc43)sc2C(N)=O)cc1 [GSK1024304],17%,0%,13%,0%,0%,0%,26%,0%,0%,0%
CCc1nc(-c2cccc(C)c2)c(-c2ccnc(NCc3ccccc3)c2)s1,0%,19%,0%,0%,0%,0%,0%,22%,0%,0%
Cl.Nc1ncnc2occ(-c3ccc(NC(=O)Nc4cc(C(F)(F)F)ccc4F)cc3)c12 [SB-707548],0%,8%,87%,37%,0%,14%,68%,0%,98.6%,13%
Cc1cccc(-c2nc(Nc3ccc4ncsc4c3)c3ccccc3n2)n1 [GW867588],9%,12%,57%,2%,7%,4%,18%,5%,15%,23%
O=c1cc(N2CCOCC2)nc2n(Cc3cccc(Cl)c3Cl)c(C3CC3)nn12 [GSK2358994],0%,10%,0%,0%,3%,0%,0%,0%,0%,0%
CN(C1=C(c2ccccc2)C(=O)NC1=O)c1ccccc1 [SB-334860],0%,14%,0%,3%,0%,5%,32%,0%,18%,0%
Cc1ccc(NC(=O)c2ccnc(N3CCN(C)CC3)c2)cc1-c1ccc(C(=O)NCC2CC2)cc1 [GW775604],5%,0%,0%,1%,0%,0%,26%,3%,0%,0%
COc1ccc(CNC(=O)NC2CCN(c3ccnc(Nc4ccc(OC)cc4)n3)C2)cc1 (stereo not shown) [GSK1379727],0%,16%,0%,0%,0%,5%,22%,7%,0%,0%
c1ccc(-c2n[nH]cc2-c2ccnc3ccccc23)nc1 [GW271431],0%,18%,8%,19%,0%,0%,44%,0%,50%,0%
[2H]C([2H])(c1cccc(C(F)(F)F)c1C)n1ccn2c(=O)nc(N3CCOCC3)cc12 [GSK2336394],0%,0%,0%,0%,0%,1%,42%,0%,0%,0%
COc1ccc(Nc2ncc(C#N)c(Nc3ccccc3C(N)=O)n2)cc1N1CCN(C)CC1.Cl [GSK1558669],100%,98.3%,99.2%,99.3%,99.5%,100%,98.6%,66%,100%,86%
O=C(Nc1n[nH]c2cc(-c3cccc(F)c3)ccc12)C1CC1 [SB-735464],37%,5%,0%,12%,16%,0%,4%,0%,6%,40%
Cc1nnc(-c2ccc3occ(-c4ccc(C(C)O)cc4)c3c2)o1 (stereo not shown),0%,12%,0%,32%,19%,0%,14%,25%,25%,0%
Fc1ccc(-c2ncn(CCCN3CCOCC3)c2-c2cccnc2)cc1 [SB-211743],0%,0%,0%,1%,0%,0%,32%,17%,0%,0%
CN1c2ccc(NCc3ccc(F)cc3)cc2-c2c(cnn2C)S1(=O)=O,0%,0%,0%,0%,0%,0%,8%,67%,0%,0%
O=c1cc(N2CCOCC2)nc2n(Cc3cccc4ccccc34)ccn12 [GSK2333389],0%,0%,0%,2%,0%,0%,2%,0%,0%,0%
CN(C(=O)c1ccc(-c2cc(-c3c[nH]nc3-c3ccccn3)ccn2)cc1)C1CCOCC1 [GW810083],11%,0%,0%,0%,0%,17%,0%,0%,24%,0%

Structure (SMILES),%Inh [1],%Inh [2],%Inh [3],%Inh [4],%Inh [5],%Inh [6],%Inh [7],%Inh [8],%Inh [9],%Inh [10]
NCC(NC(=O)c1cc(-c2cn[nH]c2)c(-c2ccnc3[nH]ccc23)s1)c1ccccc1.O=C(O)C(F)(F)F.O=C(O)C(F)(F)F (stereo not shown) [GSK1325775],37%,46%,79%,0%,0%,9%,0%,66%,78%,91.9%
COc1ccc(S(=O)(=O)NC2CCN(c3cc(C)nc(Nc4cccc(C#N)c4)n3)CC2)cc1.O=C(O)C(F)(F)F [GSK1653539],0%,3%,0%,0%,0%,17%,0%,0%,0%,0%
NS(=O)(=O)c1cccc(-c2ccc3ncc(N4CCOCC4)nc3c2)c1 [GSK1535721],0%,16%,0%,0%,5%,1%,0%,1%,16%,14%
CCCCCc1nc2c(N)ncnc2n1CCCCC [SKF-97255],0%,9%,0%,0%,0%,7%,20%,3%,0%,0%
CN1c2ccc(CNc3ccc(F)cc3)cc2-c2c(cnn2C)S1(=O)=O,0%,0%,0%,0%,0%,0%,27%,0%,0%,0%
O=C(Nc1cccc(-c2nn3ncccc3c2-c2ccnc(Nc3cccc(C(F)(F)F)c3)n2)c1)c1c(F)cccc1F [GSK299495],0%,3%,0%,54%,99%,15%,68%,0%,0%,44%
Cc1ccc(C(=O)NCC(N)=O)cc1-n1c(C)cc(OCc2ccc(F)cc2F)c(Br)c1=O,21%,10%,10%,10%,15%,0%,20%,0%,0%,0%
Cl.Oc1cccc(Nc2ccnc3cc(-c4ccncc4)ccc23)c1 [GW494601],0%,26%,41%,0%,0%,1%,82%,0%,41%,0%
Cc1cn2c(=O)cc(N3CCOCC3)nc2n1Cc1cccc(Cl)c1Cl [GSK2334006],0%,14%,4%,3%,0%,17%,21%,0%,0%,0%
O=C1Cc2cc(Nc3nc(NCc4cccc(S(=O)(=O)C(F)(F)F)c4)ncc3C(F)(F)F)ccc2N1,6%,0%,7%,3%,0%,5%,6%,22%,5%,0%
Cc1c2ccc(N(C)c3ccnc(Nc4cccc(S(N)(=O)=O)c4)n3)cc2nn1Cc1ccccc1.Cl.Cl [GW787226],2%,55%,0%,0%,39%,0%,60%,2%,4%,0%
Cc1c(Cn2c(C)nn3c(=O)cc(N4CCOC(C)C4)nc23)cccc1C(F)(F)F (stereo not shown) [GSK2344444],0%,0%,0%,0%,0%,6%,12%,0%,0%,0%
CC(C)(C)n1cnc2c(N)ncnc21 [SKF-97359],0%,0%,0%,0%,0%,0%,0%,85%,22%,0%
Fc1ccc(-c2ncn(CCCN3CCOCC3)c2-c2ccccn2)cc1 [SB-211742],3%,0%,7%,0%,0%,0%,17%,16%,0%,0%
COc1cc2c(cc1OC[C@@H](O)CO)ncc1c3ccc(C#N)cc3[nH]c21,25%,0%,36%,0%,0%,0%,0%,0%,81%,0%
COc1cc2ncn(-c3cc(OCc4sccc4Cl)c(C(N)=O)s3)c2cc1OC [GSK448459],3%,21%,0%,0%,0%,0%,23%,0%,0%,0%
Cn1cc(-c2ccc3c(c2)CCN3C(=O)Cc2ccccc2Cl)c2c(N)ncnc21 [GSK2608885],0%,34%,18%,95.9%,100%,1%,51%,0%,5%,50%
